# From PubChem BioAssay (Tox21)
# Records with an inconclusive call do not appear. Entries that show only a call come without a potency. Values without a mark were called inactive. The source made the active and inactive calls. Calls follow the shape of the dose curve; as a rule, active = well fitted cell-killing curve with a large enough effect in the repeat runs; inconclusive = weak or mixed curves, or effect the other way; inactive = flat fitted curve, though single readings scatter.
# Assay: qHTS RealTime-Glo MT Cell Viability Assay in HEK293 cells - 8 hour (AID 1224887); also: top concentration of the series differs between compounds; nearly all actives have a fitted effect of over 50% in size
# Settings: RealTime-Glo luminescence; series mostly up to 76.8 µM
# Excerpt: U.S. Tox21 Program National Center for Advancing Translational Sciences [NCATS] NIH Chemical Genomics Center [NCGC] U.S. Environmental Protection Agency [EPA] National Institutes of Environmental Health Sciences [NIEHS] National Toxicology Program [NTP] U.S. Food and Drug Administration [FDA] Tox21 Assay Overview: Measure of cell viability is critical in the cell-base assay. Analysis of cell viability is necessary for the characterization of cell responses to cytotoxic drugs and environmental stress. A RealTime-Glo MT Cell Viability Assay to monitor cell viability in real time of continues cell culture during 40 hours of compound treatment was used to screen Tox21 10K library compounds in Hek293 cells. The RealTime-Glo MT Cell Viability Assay is a nonlytic, homogeneous, bioluminescent method to measure cell viability in real time using a simple, plate-based method. The assay involves adding NanoLuc luciferase and a cell-permeant prosubstrate to cells in culture. Viable cells reduce the proprietary prosubstrate to generate a substrate for NanoLuc luciferase. This substrate diffuses from cells into the surrounding culture medium, where it is rapidly used by the NanoLuc Enzyme to produce a luminescent signal. The signal correlates with the number of viable cells, making the assay well suited for cytotoxicity studies.
# Tox21 Assay Protocol Summary: The mixture of Hek293 cell suspension and reagents were dispensed at 600cells/6 ul/well in 1536-well tissue culture treated black solid bottom plates using a Multidrop dispenser. After the assay plates were incubated at a 37 C/5% CO2 incubator for 5 hours, 23 nL of compounds dissolved in DMSO, positive and negative controls was transferred to the assay plate by a pintool work station. The plates were incubated at 37 C for 40 hours. The luminescence intensity were measured at 0h, 8h, 16h, 24h, 32h and 40h time points using ViewLux plate reader during compound treatment.
Structure (SMILES),Potency,"activity change, negative = cytotoxicity"
CCOC(=O)C(=O)c1csc(NC=O)n1,inactive,–
NS(=O)(=O)c1ccc(Cl)c(S(N)(=O)=O)c1,inactive,–
NCCc1ccn[nH]1,inactive,–
CCCCCC1CCCC(=O)O1 (stereo not given),inactive,–
C=CCOc1c(Br)cc(C(C)(C)c2cc(Br)c(OCC=C)c(Br)c2)cc1Br,inactive,–
FC(F)(F)c1ccc(Cl)cc1Cl,inactive,–
O=C(Oc1ccccc1C(=O)O)c1ccccc1O,inactive,–
C[C@H](CCC(=O)O)[C@H]1CC[C@H]2[C@@H]3[C@H](O)C[C@@H]4C[C@H](O)CC[C@]4(C)[C@H]3C[C@H](O)[C@]12C,inactive,–
C1=C\CC/C=C\CC/1,inactive,–
CC(=O)OC(C)c1ccccc1 (stereo not given),inactive,–
CCCCC(C)C(=O)O (stereo not given),inactive,–
CCCCCCCCCCCCC,inactive,–
Cc1nc([N+](=O)[O-])cn1-c1ccc([N+](=O)[O-])cc1,inactive,–
CC(C)SCc1ccco1,inactive,–
COc1ccc(N=Nc2cc(C)c(N=Nc3ccc(S(=O)(=O)O)cc3)cc2OC)cc1,inactive,–
SCCSCCS,inactive,–
CCCO,inactive,–
CCC(CO)CO,inactive,–
Nc1ccc(S(=O)(=O)NC(=O)c2ccccc2)cc1,inactive,–
CCCCC(CC)CNC(=O)CC(C)OC(=O)CCC(=O)O (stereo not given),inactive,–

Structure (SMILES),Potency,"activity change, negative = cytotoxicity"
CCc1nccnc1C,inactive,–
C=C(C)[C@@H]1CC[C@@H](C)C[C@@H]1O,inactive,–
Cn1c(=O)c2c(ncn2CC2OCCO2)n(C)c1=O,inactive,–
CC(C)COC(=O)CC(C(=O)OCC(C)C)S(=O)(=O)O (stereo not given),inactive,–
CCCCCCCCCCCCCCCC(=O)NCCO,inactive,–
COc1cc2c3cc1Oc1cc(ccc1O)C[C@@H]1c4c(cc(OC)c(O)c4Oc4ccc(cc4)C[C@@H]3N(C)CC2)CC[N+]1(C)C,inactive,–
O=C(O)c1ccccc1C(=O)OCc1ccccc1,inactive,–
C=C(C)C(=O)OC1CC(C)CC(C)(C)C1 (stereo not given),inactive,–
CCCCCCCC[Si](OCC)(OCC)OCC,inactive,–
C=CCCCCCCCCCCC,–,3.08% [at 6.97 µM]
C=C[C@@H](C)CCC=C(C)C,inactive,–
Nc1nc(=O)n([C@@H]2O[C@H](CO)[C@@H](O)[C@@H]2F)cc1I,inactive,–
COc1ccc(NS(=O)(=O)c2ccc(N)cc2)nn1,inactive,–
O=C(O)CCNC(=O)c1ccccc1,inactive,–
NC(=O)NNC(N)=O,inactive,–
CCC(C)(CCC(C)C)C(=O)[O-].CCC(C)(CCC(C)C)C(=O)[O-].[Zn+2] (stereo not given),inactive,–
CN(C)CCCNCCC#N,inactive,–
CCOC(=O)CCc1ccccc1,inactive,–
C=COCCOCCOC=C,inactive,–
CCCCC(CC)COC(=O)c1ccccc1 (stereo not given),inactive,–
